Several values for one entry are separate records, joined by “and”; a condition that tells them apart may be missing. Equal values may be shown once. Inconclusive results are not listed. Entries that show only a call come without a potency. Unmarked numbers belong to inactive results. Activity calls are given as the source filed them. Calls follow the shape of the dose curve; as a rule, active = well fitted cell-killing curve with a large enough effect; inconclusive = small, poorly fitted or top-dose-only effect, or effect the other way; inactive = flat fitted curve, though single readings scatter.

The values that follow come from PubChem BioAssay (NCATS).
Potency is read from the fitted curve at half-maximal effect.

For the first experiment, the system named is SKOV3. The experiment is described as follows: Primary qHTS to identify gynecologic anti-cancer compounds using libraries of approved drugs and bioactive compounds (AID 1345084). Also: nearly all actives have a fitted effect of over 55% in size. The note with it: Gynecologic cancer cell panel viability, ATPlite luminescence, 48 h; series mostly up to 57.5 µM. The essentials: (§1)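 Five-point cytotoxicity, 48 h drug exposure at 37 C, 5% CO2, on cells seeded 16 h beforehand. ATP content read by ATPlite luminescence.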
(Quantitative high-throughput screening tests each substance at several concentrations.)
As to `Cc1nnc(C(C)C)n1C1CC2CCC(C1)N2CCC(NC(=O)C1CCC(F)(F)CC1)c1ccccc1` (stereo not given), the Potency entry was “inactive”.

With `CON(C)C(=O)N1N=C(c2cc(F)ccc2F)S[C@@]1(CCCN)c1ccccc1`, the Potency result is “inactive”.

With `COc1cc2c(Nc3ccc(Cl)c(Cl)c3F)ncnc2cc1OCC1C[C@@H]2CN(C)C[C@@H]2C1` (stereo not given in full), the Potency was 14.1 µM (active).

For `CN1CCC(c2c[nH]c3ccc(NC(=O)c4ccc(F)cc4)cc23)CC1`, the Potency entry was “inactive”.

As for `CCC(=O)O[C@]1(C(=O)CCl)[C@@H](C)C[C@H]2[C@@H]3C[C@H](F)C4=CC(=O)C=C[C@]4(C)[C@@]3(F)[C@@H](O)C[C@@]21C`, the Potency entry was “inactive”.

Take `Nc1c(Br)cc(Br)cc1CNC1CCC(O)CC1` (stereo not given): the Potency entry is “inactive”.

Regarding `CC(=O)c1cnc2ccc(-c3cc(Cl)c(O)c(Cl)c3)nc2c1NC1CCC(CN(C)C)CC1` (stereo not given), the Potency is 0.891 µM (active).

For the compound `COc1cc(N2CCC(N(C)C)CC2)ccc1Nc1ncc(Cl)c(Nc2ccccc2P(C)(C)=O)n1`, the Potency was 3.55 µM (active).

For the compound `Cc1nc2c(-c3cnc(N)nc3)nc(N3CCOCC3)nc2n1C(C)C`, the Potency is 0.562 µM (active).

Regarding `CC1=CC(=O)C[C@H]2[C@@H]1CC[C@@H](C)[C@]21CO[C@H](c2ccoc2)C1=O`, the Potency result is “inactive”.

`NS(=O)(=O)OC[C@@H]1C[C@@H](n2ccc3c(N[C@H]4CCc5ccccc54)ncnc32)C[C@@H]1O`: the Potency is 10 µM (active).

`CC(C)C1(O[C@@H]2O[C@H](CO)[C@@H](O)[C@H](O)[C@H]2O)CC=C(CO)CC1` (stereo not given in full): the Potency entry was “inactive”.

For `CCc1nc(C(N)=O)c(Nc2ccc(N3CCC(N4CCN(C)CC4)CC3)c(OC)c2)nc1NC1CCOCC1`, the Potency is 1.12 µM (active).

The subject of the next experiment is Tov-21-G. The experiment is described as above. The note with it: Gynecologic cancer cell panel viability, ATPlite luminescence, 48 h; series mostly up to 57.5 µM. The essentials:
as §1
On the technique in general: In ATP-based viability assays light output follows the ATP content of the culture.
For the compound `CC(=O)O[C@@H]1[C@H](O[C@@H]2OC[C@](O)(CO)[C@H]2O)[C@@H](O[C@@H]2O[C@@H](C)[C@H](O)[C@@H](O)[C@H]2O)[C@H](OC(=O)[C@]23CCC(C)(C)C[C@H]2C2=CCC4[C@@]5(C)C[C@H](O)[C@H](O[C@@H]6O[C@H](C(=O)O)[C@@H](O)[C@H](O)[C@H]6O)[C@@](C)(C(=O)O)C5CC[C@@]4(C)[C@]2(C)CC3)O[C@@H]1C` (stereo not given in full), the activity change, negative = cytotoxicity is 1.94% [at 11.6 µM].

Take `Cc1nnc(C(C)C)n1C1CC2CCC(C1)N2CCC(NC(=O)C1CCC(F)(F)CC1)c1ccccc1` (stereo not given): the Potency result is “inactive”.

Turning to `COC1CCCC/C(C)=C/C2C=C(C)C(C)C3C(CC(C)C)NC(=O)C23C(=O)C1` (stereo not given), the Potency result is “inactive”.

With `CN1CCC(c2c[nH]c3ccc(NC(=O)c4ccc(F)cc4)cc23)CC1`, the Potency result is “inactive”.

Turning to `NCc1ccc(OCCCc2sc(-c3ccc4c(c3)/C(=N/Nc3nc5ccccc5s3)CCC4)nc2C(=O)O)cc1`, the Potency result was “inactive”.

As to `C=C1CCC2C(C)(C)CC(=O)CC2(C)C1CCC(C)CCOC(C)=O` (stereo not given), the Potency entry is “inactive”.

Take `O=C(Nc1cccnn1)N1CCC(=Cc2cccc(Oc3ccc(C(F)(F)F)cn3)c2)CC1`: the Potency entry was “inactive”.

As to `CN(NC(=O)CC(=O)NN(C)C(=S)c1ccccc1)C(=S)c1ccccc1`, the Potency is 1.12 µM (active).

Regarding `CCC(=O)O[C@]1(C(=O)CCl)[C@@H](C)C[C@H]2[C@@H]3C[C@H](F)C4=CC(=O)C=C[C@]4(C)[C@@]3(F)[C@@H](O)C[C@@]21C`, the Potency entry is “inactive”.

Take `Nc1c(Br)cc(Br)cc1CNC1CCC(O)CC1` (stereo not given): the Potency entry was “inactive”.

Consider `C=CCc1ccc(O[C@@H]2O[C@H](CO)[C@@H](O)[C@H](O)[C@H]2O)c(OC)c1`, for which the Potency result was “inactive”.

`COc1cc(N2CCC(N(C)C)CC2)ccc1Nc1ncc(Cl)c(Nc2ccccc2P(C)(C)=O)n1`: the Potency is 7.08 µM (active).

For `Cc1nc2c(-c3cnc(N)nc3)nc(N3CCOCC3)nc2n1C(C)C`, the Potency was 0.631 µM (active).

Regarding `CC1=CC(=O)C[C@H]2[C@@H]1CC[C@@H](C)[C@]21CO[C@H](c2ccoc2)C1=O`, the Potency entry is “inactive”.

In the case of `NS(=O)(=O)OC[C@@H]1C[C@@H](n2ccc3c(N[C@H]4CCc5ccccc54)ncnc32)C[C@@H]1O`, the Potency was 501 nM (active) and 398 nM (active).

In the case of `CC(C)C1(O[C@@H]2O[C@H](CO)[C@@H](O)[C@H](O)[C@H]2O)CC=C(CO)CC1` (stereo not given in full), the Potency result is “inactive”.

On to `Cc1cc(C)c(S(=O)(=O)N(Cc2ccc(-c3cccc(S(C)(=O)=O)c3)cc2)Cc2ccc(C(F)(F)F)o2)c(C)c1`, for which the Potency entry was “inactive”.

A further experiment has as its system Tov112D. The description is as above. The note with it: Gynecologic cancer cell panel viability, ATPlite luminescence, 48 h; series mostly up to 57.5 µM. The essentials:
as §1
In the case of `CC(=O)O[C@@H]1[C@H](O[C@@H]2OC[C@](O)(CO)[C@H]2O)[C@@H](O[C@@H]2O[C@@H](C)[C@H](O)[C@@H](O)[C@H]2O)[C@H](OC(=O)[C@]23CCC(C)(C)C[C@H]2C2=CCC4[C@@]5(C)C[C@H](O)[C@H](O[C@@H]6O[C@H](C(=O)O)[C@@H](O)[C@H](O)[C@H]6O)[C@@](C)(C(=O)O)C5CC[C@@]4(C)[C@]2(C)CC3)O[C@@H]1C` (stereo not given in full), the activity change, negative = cytotoxicity is 2.89% [at 11.6 µM].

For the compound `CNC(=O)c1ccc(Nc2ncc(C(F)(F)F)c(NCc3nccnc3N(C)S(C)(=O)=O)n2)cc1`, the Potency was 22.4 µM (active).

In the case of `Cc1nnc(C(C)C)n1C1CC2CCC(C1)N2CCC(NC(=O)C1CCC(F)(F)CC1)c1ccccc1` (stereo not given), the Potency result was “inactive”.

As for `COC1CCCC/C(C)=C/C2C=C(C)C(C)C3C(CC(C)C)NC(=O)C23C(=O)C1` (stereo not given), the Potency result is “inactive”.

For `COc1cc2c(Nc3ccc(Cl)c(Cl)c3F)ncnc2cc1OCC1C[C@@H]2CN(C)C[C@@H]2C1` (stereo not given in full), the Potency was 17.8 µM (active).

For the compound `CN1CCC(c2c[nH]c3ccc(NC(=O)c4ccc(F)cc4)cc23)CC1`, the Potency entry is “inactive”.

With `NCc1ccc(OCCCc2sc(-c3ccc4c(c3)/C(=N/Nc3nc5ccccc5s3)CCC4)nc2C(=O)O)cc1`, the Potency entry was “inactive”.

With `O=C(O)C[C@H](O)C[C@H](O)/C=C/c1c(C2CC2)nc2ccccc2c1-c1ccc(F)cc1`, the Potency was 11.2 µM (active).

For `C=C1CCC2C(C)(C)CC(=O)CC2(C)C1CCC(C)CCOC(C)=O` (stereo not given), the Potency entry is “inactive”.

For the compound `O=C(Nc1cccnn1)N1CCC(=Cc2cccc(Oc3ccc(C(F)(F)F)cn3)c2)CC1`, the Potency entry is “inactive”.

In the case of `CN(NC(=O)CC(=O)NN(C)C(=S)c1ccccc1)C(=S)c1ccccc1`, the Potency result is “inactive”.

In the case of `CCC(=O)O[C@]1(C(=O)CCl)[C@@H](C)C[C@H]2[C@@H]3C[C@H](F)C4=CC(=O)C=C[C@]4(C)[C@@]3(F)[C@@H](O)C[C@@]21C`, the Potency entry was “inactive”.

With `Nc1c(Br)cc(Br)cc1CNC1CCC(O)CC1` (stereo not given), the Potency result is “inactive”.

Regarding `C=CCc1ccc(O[C@@H]2O[C@H](CO)[C@@H](O)[C@H](O)[C@H]2O)c(OC)c1`, the Potency entry was “inactive”.

Turning to `CN(C)C/C=C/C(=O)Nc1ccc(C(=O)Nc2cccc(Nc3ncc(Cl)c(-c4c[nH]c5ccccc45)n3)c2)cc1`, the Potency is 0.631 µM (active).

`CC(=O)c1cnc2ccc(-c3cc(Cl)c(O)c(Cl)c3)nc2c1NC1CCC(CN(C)C)CC1` (stereo not given): the Potency was 0.447 µM (active).

Consider `COc1cc(N2CCC(N(C)C)CC2)ccc1Nc1ncc(Cl)c(Nc2ccccc2P(C)(C)=O)n1`, for which the Potency is 10 µM (active).

Consider `CC1=CC(=O)C[C@H]2[C@@H]1CC[C@@H](C)[C@]21CO[C@H](c2ccoc2)C1=O`, for which the Potency entry is “inactive”.

Regarding `CC(C)C1(O[C@@H]2O[C@H](CO)[C@@H](O)[C@H](O)[C@H]2O)CC=C(CO)CC1` (stereo not given in full), the Potency entry was “inactive”.

Consider `Cc1cc(C)c(S(=O)(=O)N(Cc2ccc(-c3cccc(S(C)(=O)=O)c3)cc2)Cc2ccc(C(F)(F)F)o2)c(C)c1`, for which the Potency result is “inactive”.
